Results: PubChem BioAssay (EPA / NIEHS)
Calls of active or inactive are those of the source. Rule for the calls: active = hit-call score of the fitted dose curve at least 0.9, where 1 is the maximum; inactive = score below 0.9.

assay: STM_H9_CystineISnorm_perc: Stemina devTOX quickPredict H9 human embryonic stem cell (hESC)-based Assay for Cystine (CYSS) Metabolite Biomarker, Normalized (AID 2283713)
Outline: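 Cystine in spent media from the last 24 h of a 72 h H9 hESC exposure (daily re-dosing), measured by UPLC-HRMS. Values normalized to isotopic internal standard, then to 0.1% DMSO; viability via CellTiter-Fluor.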

SMILES | outcome | AC50
Cc1ccc(-c2cc(C(F)(F)F)nn2-c2ccc(S(N)(=O)=O)cc2)cc1 | inactive | –
CCC(C)N(C)C(=O)c1cc2ccccc2c(-c2ccccc2Cl)n1 (centres undefined) | inactive | –
CC(C)OC(=O)C(C)(C)Oc1ccc(C(=O)c2ccc(Cl)cc2)cc1 | inactive | –
CCCCCCCCCC[N+](C)(C)[O-] | – | 25 µM (active)
CC(COCC(C)OC(=O)c1ccccc1)OC(=O)c1ccccc1 (centres undefined) | inactive | –
O=C(O)CN(CC(=O)O)CC(=O)O | – | 14.8 µM (active)
CC(=O)CC(c1ccccc1)c1c(O)c2ccccc2oc1=O (centres undefined) | inactive | –
N[C@@H](Cc1c[nH]c2ccccc12)C(=O)O | inactive | –
O=C(O)c1cccnc1 | inactive | –
O=Cc1ccccc1C=O | inactive | –
O=C(Oc1ccccc1)c1cccc(C(=O)Oc2ccccc2)c1 | inactive | –
Cc1cc(Cc2ccc(N)c(C)c2)ccc1N | inactive | –
CN(C)CCCN1c2ccccc2Sc2ccc(Cl)cc21 | – | 0.751 µM (active)
CCc1nc(N)nc(N)c1-c1ccc(Cl)cc1 | – | 30.6 µM (active)
Cc1ccc(C(C)(C)C)c(O)c1 | inactive | –
CCCC[C@H]1CN(CC2CCOCC2)C(=O)OC12CCN(C1(C)CCN(C(=O)c3c(C)ncnc3C)CC1)CC2 | inactive | –
CC(=O)[C@@]1(O)CC[C@H]2[C@@H]3CCC4=CC(=O)CC[C@]4(C)[C@H]3CC[C@@]21C | – | 80 µM (active)
CCN(CC)CCOc1ccc(C(=C(Cl)c2ccccc2)c2ccccc2)cc1 | – | 1.17 µM (active)
CCc1cc(C2=C(C(=O)O)N(c3ccccc3C(F)(F)F)S(=O)(=O)c3ccccc32)cc2c1OCO2 | inactive | –
